Measurements: PubChem BioAssay (NCI)
The panel holds about 83,000 compounds, 20% with a hit somewhere; the sample as a whole holds those more often.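 Each cell line was grown in a 96-well plate and treated with one concentration of compound for 48 hours. Values below 10 were considered active.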 Values without a mark were called inactive. The source made the active and inactive calls.

What was measured:
Test in all cases: NCI-60 one-dose screen, 48 h (100 = growth as untreated, 0 = no growth, -100 = all killed)
Details in all cases: 10 µM unless noted
[1] = test system: DU-145 prostate
[2] = test system: K-562 leukemia
[3] = test system: MALME-3M melanoma
[4] = test system: MDA-MB-231 breast
[5] = test system: RXF 393 renal
[6] = test system: SF-268 CNS
[7] = test system: SF-295 CNS
[8] = test system: SF-539 CNS
[9] = test system: UACC-257 melanoma
[10] = test system: M14 melanoma

| Structure (SMILES) | growth [1] | growth [2] | growth [3] | growth [4] | growth [5] | growth [6] | growth [7] | growth [8] | growth [9] | growth [10] |
| --- | --- | --- | --- | --- | --- | --- | --- | --- | --- | --- |
| CS(=O)CC(=N\O)/C(CS(C)=O)=N\O (stereo not given) | 102% | 106% | 97.5% | 101% | 114% | 98.5% | 101% | 101% | 96.3% | 96.3% |
| c1ccc2[nH]c(Cc3nc4ccccc4[nH]3)nc2c1 | 109% | 126% | 89% | 106% | 114% | 131% | 101% | 105% | 111% | 94.3% |
| COc1cc(-c2ccc(NC(=O)CC(C)=O)c(OC)c2)ccc1NC(=O)CC(C)=O | 111% | 98% | 97.3% | 101% | 113% | 107% | 101% | 97.6% | 89.3% | 104% |
| Nc1nc(Cl)cc(Cl)n1 | 108% | 92.3% | 90.8% | 114% | 102% | 100% | 106% | 107% | 85.5% | 96.4% |
| CCOc1ccc(C(=O)NCC(C)C)cc1 | 110% | 102% | 101% | 93.2% | 108% | 102% | 99.5% | 94.4% | 110% | 97% |
| C#CC(O)c1ccccc1 (stereo not given) | 110% | 99.3% | 99.7% | 101% | 112% | 112% | 110% | 99.7% | 102% | 101% |
| C=C(C)[C@@H]1CC[C@]2(CO)CC[C@]3(C)[C@H](CC[C@@H]4[C@@]5(C)CC[C@H](O)C(C)(C)[C@@H]5CC[C@]43C)[C@@H]12 | 28.2% | 24.3% | 63% | 4.46% (active) | -50.7% (active) | 54.6% | 71.4% | -33% (active) | 6.89% (active) | 49.3% |
| CN1CCN(C(=S)S)CC1 | 102% | 73.5% | 143% | 106% | 130% | 102% | 127% | 104% | 105% | 105% |
| FC(F)(F)c1cc(NC2=NCCN=C(Nc3cc(C(F)(F)F)cc(C(F)(F)F)c3)SS2)cc(C(F)(F)F)c1 | 66.6% | 28.8% | 37% | 73.2% | 77.6% | 74.2% | 52.6% | 81.3% | 64.4% | 82.1% |
| O=C(O)c1ccc(OCc2ccccc2)cc1 | 109% | 108% | 102% | 92.7% | 112% | 106% | 96.2% | 97.5% | 89.9% | 103% |
| COC1=C(OC)C(=O)C(SC/C=C(\C)CCCC(C)CCCC(C)CCCC(C)C)=CC1=O (stereo not given) | 32% | 8.26% (active) | 5.25% (active) | 15.5% | -0.159% (active) | 28.7% | 16.5% | 16.9% | 13.6% | 26.9% |
| Cc1c(-c2ccc(C3CCCCC3)cc2)nc2ccc(F)cc2c1C(=O)O | 39.3% | 22.9% | 62.1% | 62.7% | 74.1% | 42.8% | 2.98% (active) | 37.1% | 65.2% | 47.9% |
| Cc1cc(=O)n(Nc2ccccc2)c(O)c1C#N | 109% | 92.5% | 105% | 103% | 124% | 102% | 101% | 104% | 116% | 99.4% |
| C=C1CC2(OC1=O)C(=O)N(C)c1ccc(I)cc12 (stereo not given) | -95.2% (active) | -50% (active) | -77.1% (active) | -2.19% (active) | -73.4% (active) | -75% (active) | 55.4% | -88.2% (active) | -69.3% (active) | -76.6% (active) |
| Clc1ccc(/C=C/c2ccccn2)cc1 | 109% | 107% | 108% | 98.9% | 116% | 91.3% | 100% | 94.2% | 103% | 101% |
| CCC(=O)C1C(=O)c2ccccc2C1=O | 113% | 63.7% | 96.8% | 89.8% | 120% | 101% | 96.9% | 106% | 110% | 111% |
| CN(C(=S)S(=O)(=O)C12CC3CC(CC(C3)C1)C2)c1ccccc1 | 95.3% | 72% | 108% | 88.9% | 111% | 94.5% | 105% | 97.6% | 87.3% | 107% |
| CCN(CC)CCN1CNC(=S)NC1 | 106% | 102% | 103% | 114% | 114% | 102% | 102% | 103% | 111% | 102% |
| CC(=O)OC(C)c1cccc(C#N)c1 (stereo not given) | 108% | 103% | 103% | 108% | 110% | 103% | 102% | 101% | 100% | 97.4% |
| Cc1ccc(C2CCCCC2)cc1Br | 105% | 100% | 100% | 97.4% | 105% | 99.5% | 95.5% | 101% | 88.8% | 98.6% |
| Cc1ccc(C)c(CN(C)C)c1O | 108% | 119% | 94.8% | 109% | 107% | 104% | 97.8% | 96.5% | 105% | 105% |
| S=C(Sc1ccc(Cl)cc1)Sc1ccc(Cl)cc1 | 17.2% | -44% (active) | -52.8% (active) | -29.5% (active) | -85.5% (active) | -1.56% (active) | 66% | 37.6% | 88% | -45.1% (active) |
| Cc1ccc(O)c(N)c1 | 122% | 113% | 103% | 92.8% | 117% | 112% | 131% | 103% | 111% | 108% |
| CCOC(=O)c1cc(Cl)c(O)c(Cl)c1 | 104% | 121% | 114% | 106% | 116% | 97.7% | 103% | 106% | 109% | 105% |
| Nc1ccc(F)c(Cl)c1F | 111% | 100% | 107% | 101% | 97.1% | 106% | 107% | 103% | 118% | 97.2% |
| c1ccc2c(NCCCN3CCN(CCCNc4c5ccccc5nc5ccccc45)CC3)c3ccccc3nc2c1 | -63.4% [100 µM] (active) | -10.1% [100 µM] (active) | -69.7% [100 µM] (active) | -40.3% [100 µM] (active) | -90.3% [100 µM] (active) | -34.9% [100 µM] (active) | -48.1% [100 µM] (active) | -79.2% [100 µM] (active) | -36.4% [100 µM] (active) | -81% [100 µM] (active) |
| CCC12OC(COc3ccccc3)CN1CCN2c1ccccc1 (stereo not given) | 106% [100 µM] | 93.1% [100 µM] | 98.4% [100 µM] | 88.8% [100 µM] | 99.9% [100 µM] | 92.2% [100 µM] | 105% [100 µM] | 95.9% [100 µM] | 95.8% [100 µM] | 103% [100 µM] |
| CCCc1cccc(CCC)c1NC(=O)Nc1cc(Cl)cc(Cl)c1 | 107% | 100% | 87.5% | 90.2% | 116% | 94.9% | 109% | 92.4% | 86% | 101% |
| CCC(C)c1c(N)n(S(=O)(=O)c2ccc(C)cc2)oc1=O (stereo not given) | 115% | 130% | 135% | 108% | 125% | 109% | 104% | 96.6% | 90.6% | 105% |
